Screening data (PubChem)
Vif-APOBEC3G blk = qHTS for Inhibitors of Vif-A3G Interactions: qHTS; Potency, µM (top dose mostly 46.1 µM), inactives show top-dose activity, negative = active, usual class: inhibitors; HeLa A3G-eYFP + Vif (tagged APOBEC3G with the HIV-1 protein that degrades it), YFP fluorescence, overnight; DNA dC->dU-editing enzyme APOBEC-3G (Homo sapiens), Q9HC16; AID 602310, 2012; actives 0.076% (n = 410,000); also: potency is read from the fitted curve at half-maximal effect; % is scaled to controls: 0 for no effect and ±100 for the full control effect; nearly all actives have a fitted effect of over 60% in size
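HeLa cells stably expressing Vif and C-terminally eYFP-tagged A3G, seeded overnight at 37 deg C, then exposed to compound by pintool overnight at 37 deg C. Rise in yellow fluorescence (Ex 488/Em 500-530, Acumen) marks blocked Vif-driven A3G degradation.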
Vif-A3F inh = qHTS for Inhibitors of Vif-A3F Interactions: qHTS | HeLa A3F-eYFP + Vif (tagged APOBEC3F with the HIV-1 protein that degrades it), YFP fluorescence increase | Potency, µM (top dose mostly 46.1 µM), inactives show at the highest dose activity, negative = active | actives 0.2% (n = 390,000); also: potency is read from the fitted curve at half-maximal effect; % of control where 0% means no effect; nearly all actives have a fitted effect of over 65% in size
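HeLa cells stably expressing A3F-eYFP plus Vif, plated and incubated overnight at 37 deg C, then exposed to compounds overnight at 37 deg C. Blocked degradation read as raised yellow fluorescence (Ex 488/Em 500-530).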
TSHR antag = Antagonists of the Thyroid Stimulating Hormone Receptor: HTS campaign; actives 0.2% (n = 330,000); TSHR-expressing cells, TSH-stimulated cAMP HTRF, 2 h; hits give low values; Thyrotropin receptor (Homo sapiens), P16473; activity change, negative = inhibition, % at 11.5 µM;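 active = activity change below a set negative limit, meaning inhibition stronger than a set level, cut at about -70% in these data; inconclusive = activity change between two set negative limits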; also: % is scaled to controls: 0 for no effect and ±100 for the full control effect
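Freshly harvested TSHR cells receive pin-tooled compound, then EC80 TSH at 4nM final. After 2 hours at 37 deg C, antibody in lysis buffer and cAMP-d2 are added; 30 minutes at ambient temperature precede the HTRF read.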
PLK1 PBD block = qHTS for Inhibitors of PLK1-PDB (polo-like kinase 1 - polo-box domain): Primary Screen; Serine/threonine-protein kinase PLK1 (Homo sapiens), P53350; Plk1 PBD binding of FITC phosphopeptide, fluorescence polarization; Potency, µM, without a hit: max response, negative = inhibition, hits mostly inhibitors; actives 2.8% (n = 360,000); AID 720504, 2013; also: potency is read from the fitted curve at half-maximal effect; series mostly up to about 57 µM; % is scaled to controls: 0 for no effect and ±100 for the full control effect; nearly all actives have a fitted effect of over 65% in size
Target sequence (P53350 whole entry, looked up, the tested form may be a part): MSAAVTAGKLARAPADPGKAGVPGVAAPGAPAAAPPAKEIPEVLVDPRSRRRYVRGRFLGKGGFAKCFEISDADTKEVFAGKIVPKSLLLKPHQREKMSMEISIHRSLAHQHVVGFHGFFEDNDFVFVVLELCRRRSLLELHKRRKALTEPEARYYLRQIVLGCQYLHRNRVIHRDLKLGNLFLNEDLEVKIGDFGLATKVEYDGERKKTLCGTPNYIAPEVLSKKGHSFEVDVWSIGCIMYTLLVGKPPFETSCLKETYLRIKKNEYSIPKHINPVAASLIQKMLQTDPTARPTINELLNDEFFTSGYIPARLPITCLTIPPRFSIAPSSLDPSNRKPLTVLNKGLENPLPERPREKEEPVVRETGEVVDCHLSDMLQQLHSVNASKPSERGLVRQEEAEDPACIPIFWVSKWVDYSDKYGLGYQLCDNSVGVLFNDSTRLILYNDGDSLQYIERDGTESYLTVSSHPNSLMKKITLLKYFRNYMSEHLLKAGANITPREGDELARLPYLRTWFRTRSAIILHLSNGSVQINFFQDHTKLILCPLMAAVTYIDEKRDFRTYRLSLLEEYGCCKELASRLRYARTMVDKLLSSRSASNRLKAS
VDR inhibitor = Inhibitors of the vitamin D receptor (VDR): qHTS; VDR-SRC2-3 peptide fluorescence polarization, 2 h; Vitamin D3 receptor (Homo sapiens), P11473; actives 0.93% (n = 400,000); Potency, µM, inactives show max response, negative = inhibition, hits mostly inhibitors; AID 504847, 2011; also: potency is read from the fitted curve at half-maximal effect; % is scaled to controls: 0 for no effect and ±100 for the full control effect
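Two reagent solutions held at 4 deg C in the dark were dispensed, compounds pinned at 23 nl, and the mixture incubated 2 h at room temperature. Read-out: fluorescence polarization of VDR–SRC2-3 peptide binding.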
An asterisk follows results filed as active; u = inconclusive; x = no result given; ! = a repeat was not active. Only some compounds are listed: those with a hit (about 3.1% of all), similar ones and a draw of the others. Unless noted, calls follow the shape of the dose curve; as a rule, active = well fitted curve in the direction sought with a large enough effect; inconclusive = small, poorly fitted or top-dose-only effect, or another doubt; inactive = no such curve, though single readings can be large; an effect the other way counts as inactive or inconclusive.

SMILES | Vif-APOBEC3G blk | Vif-A3F inh | TSHR antag | PLK1 PBD block | VDR inhibitor
CCOC(=O)CSc1nnc(NCC(=O)OC)c(=O)[nH]1 | 1% | 2% | -8 | u | 40µM*
Cn1c(N)c(C(=O)CCl)c(=O)n(Cc2ccccc2)c1=O | 1% | 7% | 0 | 17µM* | 11%
Cc1ccc(C2=NOC(=O)/C2=C\c2ccc(C)o2)cc1 | -1% | 3% | -1 | 0.75µM* | u
CCc1c(C(=O)Nc2ccccc2)c(C)[nH]c(=S)c1C#N | -1% | -13% | -5 | 21µM* | 15%
C[C@@H]1C(=O)O[C@@H]1[C@@H](C)CO[Si](c1ccccc1)(c1ccccc1)C(C)(C)C | -2% | x | x | x | 7%
CCOC(=O)C(C)Sc1nnc(Cc2cc(=O)[nH]c(=O)[nH]2)n1-c1ccc(Cl)cc1 (configuration not stated) | 0% | -11% | 1 | 21µM* | u
CCOC(=O)c1cc(C#N)c(SC(C(=O)N2CCCCC2)c2ccccc2)nc1C (configuration not stated) | 0% | x | x | x | x
CC1(c2ccc(Cl)cc2)CC(C)(C)N(C(=O)c2cccc(F)c2)c2ccccc21 (configuration not stated) | 0% | 7% | x | x | -9%
CCOC(=O)c1sc(NC(=O)/C=C/c2cnn(CC)c2C)c(C(=O)OCC)c1C | 0% | -7% | -2 | 13µM* | u
CC[C@@H](C(=O)[C@@H](C)[C@@H](O)[C@H](C)CCc1ccc(C)c(O)c1C(=O)O)C1O[C@](CC)(C2CC[C@](O)(CC)[C@H](C)O2)C[C@@H]1C (some centres not stated) | x | x | x | x | -26%
O=C1NC(=S)N/C1=C/c1cccc([N+](=O)[O-])c1 | -10% | 0% | -13 | -13% | -4%
O=C(CC1NCCC[C@H]1O)Cn1cnc2cc(Br)c(Cl)cc2c1=O (some centres not stated) | x | x | x | x | -4%
O=C1C(c2[nH]c3ccc(S(=O)(=O)O)cc3c2O)=Nc2ccc(S(=O)(=O)O)cc21 | -30% | x | x | x | u
CCOc1ccc(C2C(=O)N(C3CCCCCC3)CC(=O)N2Cc2ccccc2)cc1OC (configuration not stated) | -2% | 8% | x | x | 12%
C/C(=N\NC(=O)c1ccccc1O)C1C(=O)c2ccccc2C1=O | -2% | 1% | -22 | -1% | 8%
Cc1ccccc1-n1ncc2c1CC(C)(C)CC2NC(=O)c1cn[nH]c1C (configuration not stated) | 5% | -8% | -2 | 30µM* | u
O=S(=O)(Nc1ccc(N2CCOCC2)cc1)c1ccc(Cl)s1 | -2% | 0% | -4 | 0% | 3%
COc1cccc(CNC(=O)c2ccc3nc(N4CCCCC4)sc3c2)c1OC | 5% | 0% | x | x | 3%
CCc1ccccc1NC(=O)CN(c1ccccc1)S(=O)(=O)c1ccsc1C(=O)OC | 0% | -3% | x | x | 4%
O=C(N/C=C\c1ccccc1)NCc1ccc(Cl)cc1Cl | 0% | -10% | -3 | 21µM* | -4%
CCN(CC)c1ccc(/C=C2\C(=O)N(c3nnc(C)c(=O)[nH]3)N=C2C)cc1 | u | u | -5 | u | 16µM*
Cc1ccc(NC(=O)COc2ccccc2C(=O)Nc2ccccc2)cc1 | 3% | x | x | x | x
Cc1cccc(N2C(=O)CC(Sc3ncn[nH]3)C2=O)c1 (configuration not stated) | 2% | 13% | 8 | 27µM* | 8%
O=C(NCc1cccc(F)c1)c1cccc2c1C(=O)c1ccc(N3CCCC3)cc1S2(=O)=O | u | u | -17 | u | -7%
C=C(CC[C@@H](O)C(C)(C)O)[C@H]1CC[C@]2(C)[C@@H]1CCC1[C@@]3(C)CCC(=O)C(C)(C)C3CC[C@]12C (some centres not stated) | 0% | 3% | 19 | -5% | -15%
SMILES | Vif-APOBEC3G blk | Vif-A3F inh | TSHR antag | PLK1 PBD block | VDR inhibitor
Cc1ccc(N(C)C(=O)c2cc(S(=O)(=O)N3CCOCC3)cn2C)cc1 | 2% | 1% | x | x | 10%
CCC(C)c1cc([N+](=O)[O-])cc([N+](=O)[O-])c1OC(=O)OC(C)C (configuration not stated) | x | x | x | x | 11µM*
COc1ccc2nc3ccccc3nc2c1NC(=O)c1ccc(Cl)cc1 | -11% | 11µM* | -2 | -17% | 2%
Cn1c(SCC(=O)c2cc(Cl)c(Cl)s2)nnc1-c1ccco1 | -4% | 1% | -3 | 21µM* | -22%
Cc1occc1-c1nnc(SCC(=O)c2c[nH]c3ccccc23)n1C | 1% | 3% | 9 | 24µM* | -22%
COc1ccc(-n2c(=O)c3sc4ccccc4c3n(CC(=O)NCc3ccccc3)c2=O)cc1 | 4% | -8% | x | x | -5%
CCN1C(Br)=CCc2ccccc21 | 2% | x | x | x | x
O=S(=O)(Nc1ccc(NS(=O)(=O)c2ccccc2)c2ccccc12)c1ccccc1 | 0% | 5% | x | 5% | x
CCc1ccc(S(=O)(=O)NC(=S)Nc2ccccc2)cc1 | 0% | -28% | -1 | 27µM* | u
O=C(CN1C(=O)c2ccccc2C1=O)Nc1ccc(Cl)cn1 | 1% | 0% | 16 | 27µM* | -1%
O=C1c2ccccc2C(=O)C2OC12 (configuration not stated) | x | x | -7 | x | x
N#Cc1c(NC(=O)c2cc(C3CC3)on2)sc2c1CCC2 | u | -18% | 1 | 27µM* | u
CCCC[C@H]1CCCO[C@@](C(=O)NCc2ccccn2)(C(F)(F)F)C1 | 1% | x | x | x | -12%
Cc1ccnc(SCc2cc(=O)c(OC(=O)c3cc([N+](=O)[O-])ccc3Cl)co2)n1 | 2% | -21% | 3 | 24µM* | -12%
COc1ccc(OCC(=O)NCc2nc(-c3ccccc3)no2)cc1 | -1% | 0% | x | 30µM* | -16%
O=C1CCC[C@@H]2[C@@H](Cc3ccccc3)[C@@H](Nc3ccccc3)C[C@@H]3CCN1[C@@H]32 | -3% | x | x | x | x
COC(=O)C1(C)NC(c2ccccc2C)C2C(=O)N(c3ccc(F)cc3)C(=O)C21 (configuration not stated) | -11% | 12% | -4 | 30µM* | -23%
COc1cc(OC)cc(C(=O)NNC(=S)NCc2ccco2)c1 | 7% | 0% | -8 | -14% | -2%
CCC[C@H]1COCCS(=O)(=O)N1Cc1cccc(F)c1 | 0% | x | x | x | x
C=CCOC(=O)N[C@H](/C(C(=O)OC)=C(\C)NCc1ccccc1)c1cccc(F)c1 | x | x | x | x | -13%
O=C(c1ccc(-n2c(SCc3cccc(F)c3)nc3ccccc3c2=O)cc1)N1CCOCC1 | -1% | -2% | -2 | 27µM* | u
O=C(CCCC(=O)NCc1ccc(F)cc1)NCc1ccc(F)cc1 | -4% | 0% | -6 | 24µM* | 14%
CC(C)c1nn2c(=O)cc(COC(=O)c3ccc(NC(=O)CCc4ccccc4)cc3)nc2s1 | 0% | -12% | x | x | 0%
CCOc1ccc2nc(SCC(=O)NCc3ccc(OC)c(OC)c3)[nH]c2c1 | 2% | 2% | 5 | 27µM* | u
CCS(=O)(=O)C1=NN2C(=N)/C(=C\c3ccc(OS(=O)(=O)c4ccccc4)cc3)C(=O)N=C2S1 | 0% | -9% | 4 | 21µM* | 50µM*
CCCN(CCC)c1ccc(/C=C/c2sc3ccccc3[n+]2CCCCI)cc1 | -26% | x | x | x | x
O=C(NCCc1ccc(F)cc1)c1cccc2c1C(=O)c1ccc(N3CCC(Cc4ccccc4)CC3)cc1S2(=O)=O | u | u | -13 | u | -15%
O=C(NCCO)c1ccc2nc(-c3ccco3)c(-c3ccco3)nc2c1 | -1% | 3% | 4 | 17µM* | 35µM*
C=C[C@]1(C)C=C2CCC3[C@](C)(CCC[C@@]3(C)C(=O)O)C2CC1 (some centres not stated) | -6% | -7% | -17 | 24µM* | -12%
